Several values for one entry are separate records, joined by “and”; a condition that tells them apart may be missing. Equal values may be shown once. The panel holds about 83,000 compounds, 20% with a hit somewhere; the sample as a whole holds those more often.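 Results are percent growth after 48 hours of single-concentration exposure. 100 means growth as in untreated cells, lower positive values show inhibition; negative values down to -100 show cell death.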 Some compounds were tested as several samples or in several runs, with calls that do not always agree. Activity calls are given as the source filed them. Rule for the calls: active = growth percent below 10; inactive = the rest.
These compounds were tested on MDA-MB-468 breast (assay: NCI-60 one-dose screen, 48 h (100 = growth as untreated, 0 = no growth, -100 = all killed)). Conditions: 10 µM unless noted.

SMILES | growth
Cc1nn(-c2ccc(-c3ccc(OC(F)(F)F)cc3)cc2)c2nc(-c3ccccc3)nc(N)c12 | 82.6% (inactive)
C=C1C(=O)O[C@H]2[C@H]1CC/C(COC(=O)/C=C/C(=O)NCc1ccc(Cn3c(=O)sn(-c4ccccc4)c3=O)cc1)=C\CC[C@@]1(C)O[C@@H]21 | -43.4% (active)
Cc1cn(-c2cc(NC(=O)c3cncc(C#Cc4cnc5ccc(O[C@H]6CCOC6)nn45)c3)cc(C(F)(F)F)c2)cn1 | 145% (inactive)
C=C1c2nc3ccccc3n2C=C(c2cccc(Cl)c2)N1Cc1ccc(OC)cc1 | 32% (inactive)
COc1ccc(CN2c3ccccc3Sc3ccccc32)cc1O | 9.33% (active)
O=C1/C(=C\c2cn(-c3ccccc3)nc2-c2ccc(-c3cccs3)cc2)CCc2ccccc21 | 36.1% (inactive)
C[C@@H](c1ccccc1)[C@@H](C(=O)O)c1ccccc1 | 96.7% (inactive)
Cn1cc(-c2nc3c(F)cc4[nH]ncc4c3c3c2CCCC3)c(C(F)F)n1 | 52.9% (inactive)
Nc1c(C(=O)Nc2ccnc3ccccc23)sc2nc3c(cc12)CN(Cc1ccccc1)CC3 | 44% (inactive)
CCN(CCO)CC(=O)c1cc(Cl)cc(Cl)c1Cl | 110% (inactive)
O=C(CN1C(=O)NC2NC(=O)NC21)N/N=C/c1cccc([N+](=O)[O-])c1 (stereo not given) | 97.6% (inactive)
CCC(=O)Oc1ccc(/C(=C(\C)c2ccccc2)c2ccc(OCCN(CC)CC)cc2)cc1 | 82.4% (inactive)
CC(=O)[C@H]1CC[C@H]2[C@@H]3CCC4=CC(=O)C=C[C@]4(C)[C@H]3CC[C@]12C | 87.5% (inactive)
CCCCN[C@H]1CC[C@@]2(C)[C@@H](CC[C@@]3(C)[C@H]2[C@H](O)C[C@H]2/C(=C(\CCC=C(C)C)C(=O)OC)[C@@H](OC(C)=O)C[C@@]23C)[C@@H]1C | 88.9% (inactive)
CCCCC(CCc1ccc([N+](=O)[O-])cc1)(C(C)=O)C(=O)OCC (stereo not given) | 83.8% (inactive)
COc1cc(-c2nn(C(C)(C)C)cc2-c2ccnc(NCCCNS(=O)(=O)c3ccc(Cl)cc3)n2)ccc1Cl | 63.7% (inactive)
COc1ccc(C(=O)/C(=N/Nc2ccccc2)c2ccc(OC)cc2)cc1 | 106% (inactive)
C[n+]1c(/C=C/c2ccc([N+](=O)[O-])cc2)ccc2ccccc21 | 52.5% (inactive)

SMILES | growth
COc1ccc(-c2nc3cc(C(=O)NCc4ccccc4)ccc3n2C2CCCCC2)cc1 | 98.4% (inactive)
c1ccc(C2=Nc3ccccc3SC2)cc1 | 122% (inactive)
CC(=O)OC1CCC2(C)C(CCC3C4CC=C(C(C)=O)C4(C)OC(=O)CC32)C1 (stereo not given) | -72.4% (active)
O=C1Nc2ccc(F)cc2/C1=C\c1c(-c2ccccc2)nc2ccccn12 | 35.6% (inactive)
CCCCC(=O)Nc1c(C(=O)Nc2ccccc2)sc2nc3c(cc12)C(OC(=O)CCCC)CCC3 (stereo not given) | 56.2% (inactive)
Cc1nc2ccccc2c(/C=C/c2ccc(Cl)cc2)c1C(=O)/C=C/c1ccc(F)cc1 | -16.5% (active)
COc1ccc(C(=O)/C=C/c2ccc(N3CCCCC3)cc2)cc1OC | 61.8% (inactive)
CC(C)(C)n1cc(-c2ccnc(NCCCNS(=O)(=O)c3cccc4ccccc34)c2)c(-c2cccc(O)c2)n1 | 10.7% (inactive)
COc1ccccc1S(=O)(=O)Nc1ccc2c3c(cc(-c4cnn(C5CC5)c4)nc13)C(=O)N2C | 50.9% (inactive)
CC(=O)OCC1OC(OC2C(COC(C)=O)OC(OCCC[S-])C(OC(C)=O)C2OC(C)=O)C(OC(C)=O)C(OC(C)=O)C1OC(C)=O.[Au+].c1ccc(CN2[CH-]N(Cc3ccccc3)C(c3ccccc3)=C2c2ccccc2)cc1 (stereo not given) | 10.2% (inactive)
c1ccc(C2CC(c3cccc(Nc4ccncc4)c3)=NN2c2ccccc2)cc1 (stereo not given) | 24.2% (inactive)
CCCCCC(C)(CC(=O)O)CC(=O)O | 95.3% (inactive)
O=S1(=O)CC(Br)C(Br)C1 (stereo not given) | 37% (inactive) and 75.6% (inactive)
OC1CCC(Oc2cccc3cnc(Nc4ccc5nc[nH]c5c4)nc23)CC1 (stereo not given) | -42.4% (active) and 69.7% (inactive)
COc1cc2nc(-c3ccc(Cl)cc3)cc(OCCCNCC3CCCO3)c2cc1OC (stereo not given) | 46.2% (inactive)
Cc1nnc(-c2ccc3c(c2)nc(/C=C/c2ccccc2)n3C2CCCCC2)o1 | 91.3% (inactive)
COc1ccc(/C=N\N2CCOCC2)cc1OC1CCCC1 | 117% (inactive)
